This note sets out measurements from PubChem BioAssay AID1345085 (National Center for Advancing Translational Sciences (NCATS), 2018).

Inconclusive results are not listed. Values without a mark were called inactive. Active and inactive are the calls of the source. Calls come from the whole dose curve; as a rule, active = well fitted cell-killing curve with a large enough effect; inconclusive = small, poorly fitted or top-dose-only effect, or effect the other way; inactive = no such curve, though single readings can be large or run the other way.
% is set by controls: 0 for no effect and ±100 for the full control effect; potency is the fitted concentration of half-maximal effect.

For this assay, the system named is Es-2. In words: Confirmatory qHTS for gynecologic anti-cancer compounds from libraries of approved drugs and bioactive compounds. Note: nearly all actives have a fitted effect of over 55% in size. The conditions noted are these: gynecologic cancer cell panel viability, ATPlite luminescence, 48 h; series mostly up to 57.6 µM; activity change, negative = viability loss: at the top concentration. The essentials: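 Viability is measured as ATP-dependent luciferase light using ATPlite, read 15 min after reagent addition at room temperature. Compounds, in DMSO, span 57.5 uM down to 0.977 nM over 11 threefold steps for 48 h.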
For `COc1cc(Nc2c(C#N)cnc3cc(OCCCN4CCN(C)CC4)c(OC)cc23)c(Cl)cc1Cl`, the Potency was 21.7 µM (active). Take `O=c1[nH]c(=O)n([C@H]2C[C@H](O)[C@@H](CO)O2)cc1Br`: the “activity change, negative = viability loss” value is 5.77%. As to `CCOc1cc2ncc(C#N)c(Nc3ccc(F)c(Cl)c3)c2cc1NC(=O)/C=C/CN(C)C`, the Potency is 24.3 µM (active). As to `CN(C)/N=N/c1nc[nH]c1C(N)=O`, the “activity change, negative = viability loss” value was -10.7%. On to `Cc1cnc(Nc2ccc(CN3CCOCC3)cc2)nc1Nc1cccc(S(=O)(=O)NC(C)(C)C)c1`, for which the Potency was 4.32 µM (active). For the compound `CC[C@@]1(O)C(=O)OCc2c1cc1n(c2=O)Cc2c-1nc1ccccc1c2/C=N/OC(C)(C)C`, the Potency was 0.0153 µM (active).

As to `Cc1ccc(NC(=O)c2ccc(CN3CCN(C)CC3)cc2)cc1Nc1nccc(-c2cccnc2)n1`, the “activity change, negative = viability loss” value was 4.97%. Still for that read-out and setting: with `CCCc1nn(C)c2c(=O)[nH]c(-c3cc(S(=O)(=O)N4CCN(C)CC4)ccc3OCC)nc12` the figure was 8%; with `CNCc1ccc(-c2[nH]c3cc(F)cc4c3c2CCNC4=O)cc1`, -16.9%; with `COc1ccc2c(c1)c(CC(=O)O)c(C)n2C(=O)c1ccc(Cl)cc1`, -5.45%. Regarding `CC[C@]1(O)C[C@H]2CN(CCc3c([nH]c4ccccc34)[C@@](C(=O)OC)(c3cc4c(cc3OC)N(C=O)[C@H]3[C@@](O)(C(=O)OC)[C@H](OC(C)=O)[C@]5(CC)C=CCN6CC[C@]43[C@@H]65)C2)C1`, the Potency was 0.432 µM (active).

Take `S=c1nc[nH]c2nc[nH]c12`: the Potency is 3.85 µM (active). Still for that read-out and setting: with `Cc1nc(N)nc(N)c1-c1ccc(Cl)c(Cl)c1` the figure was 1.37 µM (active). For the compound `Cc1ccc(C(=O)N(CCCN)C(c2nc3cc(Cl)ccc3c(=O)n2Cc2ccccc2)C(C)C)cc1` (centres undefined), the Potency is 3.85 µM (active).
